Source: the supplement of paper PMC8253809

Legend:
Assay in all cases: growth inhibition (% activity, log2 RLU normalised to DMSO / staurosporine); higher = more growth inhibition
Settings in all cases: 33 µM
[1] = system: DIPGX29 (H3.3 K27M diffuse intrinsic pontine glioma line)
Outline: (§1)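 For each approved drug, the growth-inhibition value is the replicate median of per-plate normalised CellTiter-Glo data. Luminescence was log2-transformed and expressed as % activity between solvent and positive control wells. Drugs were applied in triplicate at a single final concentration of about 33 μM for 7 days at 37 °C, 5% CO2 to pHGG cell lines and H9-derived neural stem cells.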

[2] = system: DIPGX37 (H3.3 K27M diffuse intrinsic pontine glioma line)
Outline: as §1

[3] = system: DIPGX7 (H3.3 K27M diffuse intrinsic pontine glioma line)
Outline: as §1

[4] = system: DIPGX9 (diffuse intrinsic pontine glioma line)
Outline: as §1

[5] = system: HGGX39 (paediatric high-grade glioma line)
Outline: as §1

[6] = system: HGGX6 (H3.3 G34R paediatric high-grade glioma line)
Outline: as §1

[7] = system: HNSC
Outline: as §1

[8] = system: SUDIPGIV (diffuse intrinsic pontine glioma line)
Outline: as §1

[9] = system: SUDIPGVI (diffuse intrinsic pontine glioma line)
Outline: as §1

[10] = system: SUDIPGXIII (diffuse intrinsic pontine glioma line)
Outline: as §1

| SMILES | growth inhibition [1] [%] | growth inhibition [2] [%] | growth inhibition [3] [%] | growth inhibition [4] [%] | growth inhibition [5] [%] | growth inhibition [6] [%] | growth inhibition [7] [%] | growth inhibition [8] [%] | growth inhibition [9] [%] | growth inhibition [10] [%] |
| --- | --- | --- | --- | --- | --- | --- | --- | --- | --- | --- |
| CN(Cc1ccc(C(C)(C)C)cc1)Cc1cccc2ccccc12 | 1.43 | 0.769 | 0.907 | 2.12 | 3.22 | 1.49 | 0.815 | 3.24 | 3.2 | 1.08 |
| COc1nc(N)nc2c1ncn2[C@@H]1O[C@H](CO)[C@@H](O)[C@@H]1O | -0.0296 | -1.39 | -1.6 | 1.18 | 2.74 | 1 | -1.01 | 0.63 | 0.545 | -2.52 |
| Nc1ccc(S(=O)(=O)Nc2nccs2)cc1 | -2.53 | -1.47 | -1.25 | -0.733 | -2.1 | -3.04 | 5.4 | -1.7 | -2.69 | 0.0367 |
| CC(=O)[C@H]1CC[C@H]2[C@@H]3CCC4=CC(=O)CC[C@]4(C)[C@H]3CC[C@]12C | 1.09 | 3.02 | 4.3 | 2 | 4.64 | 5.84 | 2.02 | -1.26 | 1.04 | 1.18 |
| C[C@]12CC[C@H](O)CC1=CC[C@@H]1[C@@H]2CC[C@]2(C)C(c3cccnc3)=CC[C@@H]12 | -2.51 | -0.544 | 0.888 | 2.81 | 3.94 | -0.894 | -6.23 | 0.327 | -2.29 | -1.17 |
| OC(CCN1CCCC1)(c1ccccc1)C1CCCCC1 (stereo not given) | -1.59 | 0.342 | -1.45 | -1.38 | -2.22 | -0.386 | -0.926 | -0.217 | -0.619 | -1.02 |
| CC1=C(/C=C/C(C)=C/C=C/C(C)=C/C=C/C=C(C)/C=C/C=C(C)/C=C/C2=C(C)CCCC2(C)C)C(C)(C)CCC1 | -2.65 | -1.75 | -0.22 | -2.07 | -4.95 | -2.28 | -2.5 | -5 | -7.28 | -0.475 |
| COc1cc2nc(N(C)CCCNC(=O)C3CCCO3)nc(N)c2cc1OC (stereo not given) | 0.0156 | 1.16 | -0.0243 | 0.217 | -0.734 | 1.08 | -0.343 | -0.994 | 1.28 | 1.78 |
| C1N2CN3CN1CN(C2)C3 | 1.11 | 3.51 | 1.18 | 2.53 | 3.89 | 2.47 | 0.987 | 1.56 | 1.89 | -0.234 |
| Cc1ccc(O)c([C@H](CCN(C(C)C)C(C)C)c2ccccc2)c1 | -0.51 | 1.21 | -1.14 | 1.39 | 7.27 | -3.24 | 8.98 | 2 | 1.35 | -1.5 |
| CCOC(=O)[C@H](CCc1ccccc1)N[C@@H](C)C(=O)N1Cc2cc(OC)c(OC)cc2C[C@H]1C(=O)O | -2.18 | -2.28 | -0.52 | -1.23 | -1.86 | -4.51 | 12.2 | -0.334 | -11 | 1.38 |
| CCCCOc1cc(C(=O)OCCN(CC)CC)ccc1N | 0.216 | -0.547 | 1.69 | 0.918 | 14.2 | 9.49 | -2.2 | 4.07 | -0.0266 | 2.42 |
| COC(=O)C1=C(C)NC(C)=C(C(=O)OCCN2CCN(C(c3ccccc3)c3ccccc3)CC2)C1c1cccc([N+](=O)[O-])c1 (stereo not given) | 5.69 | 6.99 | 4.72 | 4.03 | 8.12 | 5.46 | 73 | 3.75 | 6.07 | 22 |
| CC(=O)OCC(=O)[C@@]1(O)CC[C@H]2[C@@H]3CCC4=CC(=O)C=C[C@]4(C)[C@@]3(Cl)[C@@H](Cl)C[C@@]21C | 0.772 | 1.33 | 1.5 | 3.59 | 0.199 | -1.27 | 8.39 | -2.64 | -2.25 | 1.64 |
| NS(=O)(=O)c1cc2c(cc1C(F)(F)F)NC(Cc1ccccc1)NS2(=O)=O (stereo not given) | -1.42 | 2.24 | -1.56 | -0.0939 | -0.621 | 1.26 | -0.523 | -1.96 | 0.355 | 0.995 |
| NC(=O)c1cn(Cc2c(F)cccc2F)nn1 | -1.15 | -0.27 | -2 | -1.13 | -1.24 | -1.04 | -2.69 | -1.85 | -0.117 | 0.834 |
| Cc1c(N(C)C)c(=O)n(-c2ccccc2)n1C | -0.911 | -0.00267 | 0.576 | -1.42 | 2.61 | -1.31 | -0.0115 | -1.34 | -0.66 | 0.298 |
| C[C@H](Cn1cnc2c(N)ncnc21)OCP(=O)(O)O | -1.46 | -3.07 | -1.11 | -0.823 | -1.24 | -0.0212 | -0.925 | -2.6 | -0.383 | 0.192 |
| Nc1nc2[nH]cnc2c(=S)[nH]1 | 23.3 | 12.5 | 5.75 | 17.2 | 25 | 18.7 | 63.7 | 42.5 | -1.02 | 2.55 |
| [O-][n+]1cccc(CO)c1 | -0.666 | 1.68 | -0.893 | -0.317 | 0.747 | 0.543 | -0.142 | -0.682 | -0.214 | 2.91 |
| CNCCCC12CCC(c3ccccc31)c1ccccc12 | -1.06 | -0.189 | 1.34 | -1.84 | -0.798 | -0.808 | 27.6 | -1.99 | -4.58 | 0.908 |

| SMILES | growth inhibition [1] [%] | growth inhibition [2] [%] | growth inhibition [3] [%] | growth inhibition [4] [%] | growth inhibition [5] [%] | growth inhibition [6] [%] | growth inhibition [7] [%] | growth inhibition [8] [%] | growth inhibition [9] [%] | growth inhibition [10] [%] |
| --- | --- | --- | --- | --- | --- | --- | --- | --- | --- | --- |
| C[C@]12CC[C@@H]3c4ccc(O)cc4CC[C@H]3[C@@H]1CCC2=O | 0.142 | 1.98 | 2.55 | 1.67 | 3.84 | 0.36 | 1.29 | 1.87 | 0.844 | -0.509 |
| CCOC(=O)[C@H](CCc1ccccc1)N[C@H]1CCc2ccccc2N(CC(=O)O)C1=O | -0.274 | -0.666 | 0.62 | -1.51 | -0.668 | -3.48 | 0.9 | -2.69 | -7.43 | -0.0284 |
| CC(=O)OCC(=O)[C@@]1(O)[C@H](C)C[C@H]2[C@@H]3CCC4=CC(=O)C=C[C@]4(C)[C@@]3(F)[C@@H](O)C[C@@]21C | 6.47 | 3.67 | 1.89 | 6.29 | 6.91 | 5.01 | 2.34 | 5.88 | 3.94 | 1.28 |
| CC(C)NCC(O)c1ccc(NS(C)(=O)=O)cc1 (stereo not given) | -1.59 | 1.48 | 1.46 | 0.414 | 0.329 | -2.93 | 9.65 | 3.05 | 2.59 | -1.17 |
| CN[C@@H]1[C@H](O)[C@H](NC)[C@H]2O[C@@]3(O)C(=O)C[C@@H](C)O[C@H]3O[C@@H]2[C@H]1O | 1.24 | 1.47 | 0.532 | 2.81 | 1.18 | -0.547 | 3.02 | 0.676 | 2.4 | 0.316 |
| Cn1c(CNc2ccc(C(=N)N)cc2)nc2cc(C(=O)N(CCC(=O)O)c3ccccn3)ccc21 | 0.681 | 3.45 | 1.05 | 3.29 | 2.01 | -1.53 | 6.58 | 1.54 | 0.719 | -0.457 |
| COc1cc(C(C)=O)ccc1OCCCN1CCC(c2noc3cc(F)ccc23)CC1 | 1.79 | 0.322 | 12.7 | 0.361 | 4.35 | 0.871 | 0.367 | 2.3 | -12.2 | 4.02 |
| C#Cc1cccc(Nc2ncnc3cc(OCCOC)c(OCCOC)cc23)c1 | 4.75 | 0.211 | 3.55 | 2.64 | 5.69 | 6.15 | 20.9 | -5.33 | 3.91 | 1.17 |
| OCCOCCN1CCN(C(c2ccccc2)c2ccc(Cl)cc2)CC1 (stereo not given) | 3.87 | 0.602 | 4.59 | 0.403 | 2.86 | 3.73 | 4.05 | 1.02 | -1.15 | 1.1 |
| C/C(O)=C(\C#N)C(=O)Nc1ccc(C(F)(F)F)cc1 | 3.56 | 5.04 | 3.25 | 5.83 | 5.87 | 5.21 | 2.85 | 9.89 | 4.21 | -15.3 |
| CC(S)C(=O)NCC(=O)O (stereo not given) | 0.154 | -1.2 | -0.0217 | 1.07 | 2.86 | 0.336 | 0.528 | -0.0269 | -0.507 | -0.969 |
| CCC(C)C1OC2(CCC1C)CC1CC(CC=C(C)C(OC3CC(OC)C(OC4CC(OC)C(O)C(C)O4)C(C)O3)C(C)C=CC=C3COC4C(O)C(C)=CC(C(=O)O1)C34O)O2 (stereo not given) | 3.13 | 0.396 | 1.82 | 2.33 | 3.17 | 15.6 | 27.4 | 0.217 | 3.51 | 47.6 |
| CN1CCN(c2cc3c(cc2F)c(=O)c(C(=O)O)cn3-c2ccc(F)cc2)CC1 | 0.274 | 1.39 | 0.237 | 1.68 | 1.58 | -0.335 | 4.83 | 0.444 | 1.63 | 0.0917 |
| Cc1nc(-c2ccc(OCC(C)C)c(C#N)c2)sc1C(=O)O | 0.052 | -0.105 | 1.2 | 1.34 | 2.02 | 3.15 | -1.07 | -0.558 | -0.306 | 1.95 |
| CN1C(C(=O)Nc2ccccn2)=C(O)c2ccccc2S1(=O)=O | -1.78 | 1.01 | -0.635 | -1.57 | 0.433 | -2.07 | 2.62 | -1.29 | 0.752 | -1.07 |
| CS(=O)(=O)c1ccc([C@@H](O)[C@@H](CO)NC(=O)C(Cl)Cl)cc1 | 7.76 | 3.94 | 4.74 | 7.6 | 16.3 | 5.24 | 15.1 | 35 | 5.62 | 20 |
| c1ccc(CN(CC2=NCCN2)c2ccccc2)cc1 | 1.93 | 1.36 | 0.575 | 3.38 | 1.53 | 0.0328 | 0.623 | -2.17 | 3.06 | 0.969 |
| C[C@@H](O)[C@H]1C(=O)N2C(C(=O)O)=C(S[C@@H]3CN[C@H](C(=O)N(C)C)C3)[C@H](C)[C@H]12 | -2.93 | 0.205 | -1.37 | -0.242 | -2.33 | -3.05 | 4.4 | -2.08 | -2.04 | 0.717 |
| N=C(N=C(N)N)N1CCOCC1 | 0.894 | 3.09 | 0.853 | 1.87 | 2.32 | 0.804 | 0.723 | -0.801 | 2.92 | -0.103 |
| CNCC[C@@H](Oc1ccccc1C)c1ccccc1 | 1.02 | 2.33 | 2.36 | 0.537 | 2.58 | -1.18 | 8.5 | 3.36 | 4.57 | 1.41 |
